For seven molecules, Potency and outcome results are on record in PubChem BioAssay (Tox21).

A short description of assay [1]: Nuclear factor erythroid 2-related factor 2/antioxidant responsive element (Nrf2/ARE) small molecule agonists: qHTS cell viability counter screen in human keratinocytes (AID 1919968; active = well fitted curve in the direction sought with a large enough effect in the repeat runs; an effect the other way counts as inactive or inconclusive; also: nearly all actives have a fitted effect of over 55% in size). A digest of the protocol:
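Fluorescence read-out from CellTiter-Fluor after 1 h at 37 C. Wells held HaCaT-derived ARE-luciferase reporter cells (1,500/well) treated 23 h with DMSO-dissolved compounds. Run in the same wells as the luciferase agonist read.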
On the technique in general: qHTS replaces the single test concentration by a dilution series.

A short description of assay [2]: Nuclear factor erythroid 2-related factor 2/antioxidant responsive element (Nrf2/ARE) small molecule agonists: luciferase reporter gene qHTS assay in human keratinocytes (AID 1919969). Also: nearly all actives have a fitted effect of over 35% in size. Also: potency is read from the fitted curve at half-maximal effect. On the technique in general: In a reporter assay the amount or activity of a reporter protein is the signal.
Assay [3] concerns the target Gonadotropin-releasing hormone receptor (Homo sapiens) (UniProt P30968). The assay can be described thus: Human gonadotropin-releasing hormone receptor (GnRHR) small molecule agonists, calcium flux assay in GnRHR-HEK293 cells (AID 1920063). Also: nearly all actives have a fitted effect of over 35% in size. The gist of the method: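 Calcium-dye fluorescence, Ex/Em=480/540, recorded every 1 sec over 3 min after compound addition to GnRHR-HEK293 cells. Cells had been seeded 18 hours earlier and dye-loaded for 1 hour at 37 C. Fifteen concentrations, triplicates.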
Background: A change in cytosolic calcium serves as a functional read-out for many receptors and channels.

Assay [4] has as its target KiSS-1 receptor (Homo sapiens) (UniProt Q969F8). In words: Human kisspeptin (KISS1R) small molecule agonists, calcium flux assay in KISS1R-HEK293 cells (AID 1920064; active = well fitted curve in the direction sought with a large enough effect in the repeat runs; an effect the other way counts as inactive or inconclusive). The gist of the method: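 Calcium flux read-out: kinetic fluorescence at Ex/Em=480/540, 1 s intervals over 3 min, after pin-tool compound addition to dye-loaded KISS1R-HEK293 cells. Fifteen concentrations, triplicates.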

The nature of assay [5]: G protein-coupled receptor (GPCR) small molecule agonists, calcium flux assay: HEK293 wild type cell line counter screen (AID 1920065). The gist of the method:
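Agonist mode; 18 h seeding at 37 C, 1 h dye load at 37 C; compounds pinned from DMSO, ATP as positive control; kinetic fluorescence 480/540 nm, 3 min, 1 s reads; 15 concentrations, triplicate.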

The nature of assay [6]: p53 small molecule agonists, cell-based qHTS assay with human liver microsomes (AID 1963577).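 Also: p53 response element beta-lactamase reporter cells with liver microsomes plus NADPH.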 A digest of the protocol:
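In this qHTS, p53 response-element beta-lactamase cells receive test compound together with a microsome/NADPH activating system (0.5 mg/mL final each) and are incubated 16 h at 37 C before LiveBLAzer fluorescence detection.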

Assay [7] can be described thus: p53 small molecule agonists, cell-based qHTS assay with rat liver microsomes (AID 1963578). The gist of the method:
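Agonist mode in p53RE-bla reporter cells, with compounds co-incubated 16 h at 37 C alongside 0.5 mg/mL rat liver microsomes and 0.5 mg/mL NADPH (final), followed by a 2 h LiveBLAzer detection step.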

Assay [8] in a line: p53 small molecule agonists, cell-based qHTS assay with human liver microsomes: qHTS cell viability counter screen (AID 1963579). Also: nearly all actives have a fitted effect of over 45% in size. Also: potency is read from the fitted curve at half-maximal effect. The gist of the method: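 Metabolically activated exposure: compounds, human liver microsomes and NADPH (0.5 mg/mL final apiece) were added to p53RE-bla cells seeded 5 h earlier, left 16 h at 37 C, and then assessed for viability by CellTiter-Glo luminescence.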

Assay [9] can be described thus: p53 small molecule agonists, cell-based qHTS assay with rat liver microsomes: qHTS cell viability counter screen (AID 1963580). Also: nearly all actives have a fitted effect of over 45% in size. The gist of the method:
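Cytotoxicity counter screen: intracellular ATP measured by CellTiter-Glo luminescence in the same wells as the beta-lactamase reporter read, on HCT-116 p53RE-bla cells exposed 16 h at 37 C to compounds with rat liver microsomes and NADPH, each 0.5 mg/mL final.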

Assay [10] can be described thus: p53 small molecule agonists, cell-based qHTS assay: qHTS cell viability counter screen (AID 1963581). Also: nearly all actives have a fitted effect of over 45% in size. Also: potency is read from the fitted curve at half-maximal effect. The gist of the method:
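Cytotoxicity read-out: ATP-based luminescence (CellTiter-Glo, 30 min RT) measured in the same wells as the p53 reporter assay, HCT-116 p53RE-bla cells, 16 h compound exposure at 37 C.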

The nature of assay [11]: p53 small molecule agonists, cell-based qHTS assay (AID 1963582; active = well fitted activation curve with a large enough effect in the signal ratio in the repeat runs, not every such curve was filed as active; the % refers to the signal ratio). A digest of the protocol: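 Fluorescence intensity read-out of a beta-lactamase reporter under a p53 response element. Cells were exposed to DMSO-dissolved compounds for 16 h at 37 C, then developed with FRET substrate for 2 h at RT.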
In assay [12] the target is 5-hydroxytryptamine receptor 2A (Homo sapiens) (UniProt P28223). In words: 5-hydroxytryptamine receptor 2A (HTR2A) small molecule antagonists, cell-based qHTS assay (AID 1963586). Also: nearly all actives have a fitted effect of over 45% in size. A digest of the protocol:
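CHO cells stably expressing human HTR2A were plated for 18 h at 37 C, then loaded with calcium dye for 1 h. Compounds were preincubated 5 min at room temperature before DOI (4 nM solution) was added. Kinetic fluorescence was read for 3 min.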

For assay [13] the target is unchanged. In words: 5-hydroxytryptamine receptor 2A (HTR2A) small molecule agonists, cell-based qHTS assay (AID 1963587). Also: nearly all actives have a fitted effect of over 30% in size. A digest of the protocol: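 CHO cells stably expressing human HTR2A, plated 18 h, loaded with calcium dye 1 h at 37 C. Agonist mode: compounds added and intracellular calcium fluorescence recorded kinetically for 2 min at 1 sec intervals.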
Assay [14] addresses Muscarinic acetylcholine receptor M1 (Homo sapiens) (UniProt P11229). In words: Cholinergic receptor muscarinic 1 (CHRM1) small molecule agonists, cell-based qHTS assay (AID 1963589). Also: nearly all actives have a fitted effect of over 35% in size. A digest of the protocol: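 Calcium flux read-out: kinetic fluorescence at 1 sec intervals after pin-tool compound addition to dye-loaded CHRM1-CHO cells (human M1). Agonist mode; 15 concentrations tested in triplicate independent runs.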

A short description of assay [15]: cAMP Responsive Elements (CRE) small molecule agonists, cell-based qHTS assay (AID 1963590). A digest of the protocol:
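Beta-lactamase reporter readout: LiveBLAzer B/G FRET substrate, 2 h at room temperature, added after 3 h compound treatment of CRE-bla HEK 293T cells at 37 C/5% CO2.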

Assay [16] is described as follows: cAMP Responsive Elements (CRE) small molecule antagonists, cell-based qHTS assay (AID 1963591; active = well fitted inhibition curve with a large enough effect in the signal ratio in the repeat runs, not every such curve was filed as active; the % refers to the signal ratio). The gist of the method:
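HEK293T CRE-bla; 18 h preincubation; compound pin-transfer; NKH477 0.25 uM final, 3 h, 37 C; LiveBLAzer FRET substrate 2 h RT.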

Assay [17] has as its target Beta-2 adrenergic receptor (Homo sapiens) (UniProt P07550). In words: Adrenergic beta2 receptor (ADRB2) small molecule antagonists, cell-based qHTS assay (AID 1963592). Also: series mostly up to about 92 µM; nearly all actives have a fitted effect of over 50% in size. A digest of the protocol:
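Assay format: CHO-ADRB2 cells, 18-20hr seeding at 37C/5% CO2, then compound plus 1nM isoproterenol agonist mix for 0.5hr RT. Homogeneous time-resolved fluorescence cAMP detection after 1hr, expressed as 665/615 nm ratio.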

Assay [18] concerns the target D(2) dopamine receptor (Homo sapiens) (UniProt P14416). The assay can be described thus: Dopamine D2 receptor (DRD2) small molecule agonists, cell-based qHTS assay (AID 1963594). Also: nearly all actives have a fitted effect of over 35% in size. A digest of the protocol:
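HEK293 cells stably expressing human DRD2, pre-treated with PDE inhibitor Ro20-1724 (0.1 mM final) and compound 10 min at room temperature, then stimulated with NKH477 (200nM […]) for 30 min. cAMP read by HTRF (665/620 nm).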

For assay [19] the target is unchanged. In words: Dopamine D2 receptor (DRD2) small molecule antagonists, cell-based qHTS assay (AID 1963595; active = well fitted inhibition curve with a large enough effect in the signal ratio in the repeat runs, with a control signal flat; the % refers to the signal ratio). The gist of the method: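 Stable D2 receptor HEK293 line, 24 h after seeding. Compound preincubated 10 min, then quinpirole (12 nM) with forskolin analogue NKH477 (200 nM), 30 min, room temperature. Detection by time-resolved FRET of cAMP.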
Assay [20] concerns the target Muscarinic acetylcholine receptor M1 (Homo sapiens) (UniProt P11229). The assay can be described thus: Cholinergic receptor muscarinic 1 (CHRM1) small molecule antagonists, cell-based qHTS assay (AID 1963588). Also: nearly all actives have a fitted effect of over 40% in size. Also: potency is read from the fitted curve at half-maximal effect. The gist of the method:
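Compounds were tested at 15 concentrations in three independent runs. Dye-loaded CHRM1-CHO cells were exposed 5 min at room temperature before stimulation by acetylcholine added at 50nM. Intracellular calcium was read kinetically on FDSS for 3 min.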

A number with no mark means an inactive call. Records with an inconclusive call do not appear. Active and inactive are the calls of the source. Unless noted, calls follow the shape of the full dose curve.

Gonadotropin-releasing hormone receptor (Homo sapiens), sequence (P30968 whole entry, looked up): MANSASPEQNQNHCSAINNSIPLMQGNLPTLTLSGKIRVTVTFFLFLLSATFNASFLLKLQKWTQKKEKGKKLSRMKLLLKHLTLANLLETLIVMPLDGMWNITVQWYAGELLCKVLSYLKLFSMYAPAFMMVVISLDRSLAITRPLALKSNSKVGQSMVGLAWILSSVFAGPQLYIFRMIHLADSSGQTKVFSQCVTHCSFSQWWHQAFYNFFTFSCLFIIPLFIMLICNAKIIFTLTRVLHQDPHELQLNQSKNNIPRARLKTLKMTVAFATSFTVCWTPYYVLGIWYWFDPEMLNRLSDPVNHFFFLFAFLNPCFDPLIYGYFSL
5-hydroxytryptamine receptor 2A (Homo sapiens), sequence (P28223 whole entry, looked up): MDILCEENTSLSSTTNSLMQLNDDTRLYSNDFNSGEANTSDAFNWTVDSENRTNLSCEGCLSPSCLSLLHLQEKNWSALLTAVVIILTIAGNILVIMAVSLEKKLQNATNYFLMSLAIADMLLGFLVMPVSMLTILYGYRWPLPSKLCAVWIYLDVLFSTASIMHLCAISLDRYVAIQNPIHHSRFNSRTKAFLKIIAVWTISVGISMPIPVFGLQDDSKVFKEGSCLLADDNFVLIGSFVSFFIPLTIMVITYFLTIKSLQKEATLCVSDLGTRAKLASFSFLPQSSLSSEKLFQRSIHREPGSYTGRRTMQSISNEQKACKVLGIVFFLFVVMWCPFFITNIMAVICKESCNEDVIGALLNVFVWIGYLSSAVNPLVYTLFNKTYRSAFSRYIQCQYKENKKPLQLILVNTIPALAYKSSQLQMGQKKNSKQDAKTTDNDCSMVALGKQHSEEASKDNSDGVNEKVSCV
KiSS-1 receptor (Homo sapiens), sequence (Q969F8 whole entry, looked up): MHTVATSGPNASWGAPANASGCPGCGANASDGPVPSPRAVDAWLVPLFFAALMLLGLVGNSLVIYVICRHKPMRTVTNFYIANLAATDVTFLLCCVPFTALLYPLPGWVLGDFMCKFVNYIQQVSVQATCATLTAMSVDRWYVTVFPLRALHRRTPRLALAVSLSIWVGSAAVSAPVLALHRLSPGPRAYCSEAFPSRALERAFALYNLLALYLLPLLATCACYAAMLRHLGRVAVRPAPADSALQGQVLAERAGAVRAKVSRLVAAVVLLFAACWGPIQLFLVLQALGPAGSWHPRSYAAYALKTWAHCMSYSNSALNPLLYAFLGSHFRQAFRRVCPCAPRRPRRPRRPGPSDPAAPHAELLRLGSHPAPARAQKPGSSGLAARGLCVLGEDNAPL
Beta-2 adrenergic receptor (Homo sapiens), sequence (P07550 whole entry, looked up): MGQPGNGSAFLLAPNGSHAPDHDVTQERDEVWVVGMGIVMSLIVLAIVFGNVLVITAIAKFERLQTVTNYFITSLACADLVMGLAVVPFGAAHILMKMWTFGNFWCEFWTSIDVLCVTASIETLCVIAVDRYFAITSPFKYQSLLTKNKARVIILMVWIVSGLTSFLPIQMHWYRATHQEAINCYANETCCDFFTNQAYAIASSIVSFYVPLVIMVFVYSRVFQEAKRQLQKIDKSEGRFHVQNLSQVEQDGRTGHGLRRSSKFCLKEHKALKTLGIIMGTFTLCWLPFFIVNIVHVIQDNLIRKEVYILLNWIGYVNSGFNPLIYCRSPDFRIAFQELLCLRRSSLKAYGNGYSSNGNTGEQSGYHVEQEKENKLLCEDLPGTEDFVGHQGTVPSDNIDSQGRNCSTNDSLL
D(2) dopamine receptor (Homo sapiens), sequence (P14416 whole entry, looked up): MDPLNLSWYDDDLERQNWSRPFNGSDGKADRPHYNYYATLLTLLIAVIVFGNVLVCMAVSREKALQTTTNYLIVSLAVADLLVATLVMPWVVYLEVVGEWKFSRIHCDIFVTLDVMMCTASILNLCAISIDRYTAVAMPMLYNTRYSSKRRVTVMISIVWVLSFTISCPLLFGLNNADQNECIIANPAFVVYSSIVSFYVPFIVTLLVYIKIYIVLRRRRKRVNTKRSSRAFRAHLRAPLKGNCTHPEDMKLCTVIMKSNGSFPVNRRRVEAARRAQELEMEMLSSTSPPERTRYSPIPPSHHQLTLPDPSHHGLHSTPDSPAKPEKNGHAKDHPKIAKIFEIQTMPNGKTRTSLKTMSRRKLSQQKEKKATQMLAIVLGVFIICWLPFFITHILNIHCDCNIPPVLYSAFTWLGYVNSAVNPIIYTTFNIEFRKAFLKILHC
Muscarinic acetylcholine receptor M1 (Homo sapiens), sequence (P11229 whole entry, looked up): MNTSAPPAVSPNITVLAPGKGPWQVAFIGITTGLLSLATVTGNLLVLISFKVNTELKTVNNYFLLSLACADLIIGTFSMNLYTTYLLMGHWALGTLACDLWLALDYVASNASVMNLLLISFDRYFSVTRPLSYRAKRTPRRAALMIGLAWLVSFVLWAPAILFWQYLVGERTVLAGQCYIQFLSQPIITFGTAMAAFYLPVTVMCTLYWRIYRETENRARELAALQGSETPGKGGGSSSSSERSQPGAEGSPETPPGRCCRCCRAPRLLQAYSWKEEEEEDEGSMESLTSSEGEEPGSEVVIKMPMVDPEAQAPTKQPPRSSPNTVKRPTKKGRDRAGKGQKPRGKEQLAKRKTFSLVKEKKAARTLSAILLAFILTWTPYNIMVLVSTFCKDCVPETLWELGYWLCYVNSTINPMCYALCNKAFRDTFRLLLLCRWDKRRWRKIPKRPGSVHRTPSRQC

For the molecule `CCN(CC)CCOc1ccc(Cc2ccccc2)cc1`, the Potency entry in assay [1], in [2], in [3], in assay [6], in [7] and in assay [8] was “inactive” each time. Further, the Potency entry in assay [9], in assay [10], in assay [11], in [12], in [13] and in assay [14] was “inactive” throughout. Further, the Potency result in assay [15], in assay [16], in assay [17], in [18] and in assay [19] was “inactive” each time. For the same molecule, the outcome in assay [4] and in assay [5] was inactive.
On to `CC/C=C\CCCCO`, for which the Potency entry in assay [1], in assay [2], in [3], in [6], in assay [7] and in [8] was “inactive” throughout. The Potency entry in assay [9], in assay [10], in assay [11], in assay [12], in assay [13] and in assay [20] was “inactive” throughout. Besides, the Potency entry in assay [15], in assay [16], in assay [17], in assay [18] and in assay [19] was “inactive” in each case. The result in [4] and in assay [5] was inactive.
Consider `CC(C)(c1ccc(Oc2ccc3c(c2)C(=O)OC3=O)cc1)c1ccc(Oc2ccc3c(c2)C(=O)OC3=O)cc1`, for which the Potency entry in assay [1], in assay [2], in assay [3], in [6], in [7] and in [8] was “inactive” throughout. Moreover, the Potency result in [9], in assay [10], in assay [11], in assay [12], in assay [13] and in assay [15] was “inactive” throughout. For the same molecule, the Potency result in assay [16], in assay [17], in assay [18] and in assay [19] was “inactive” each time. The outcome in [4] and in assay [5] was inactive. Further, in assay [20], the Potency was 37.3 µM (active).
`CC(CC(C#N)(c1ccccc1)C(C)C)N(C)C` (stereo unspecified): the Potency result in assay [1], in assay [2], in assay [3], in assay [6], in assay [7] and in assay [8] was “inactive” each time. Further, the Potency result in [9], in [10], in [11], in assay [12], in assay [13] and in [14] was “inactive” throughout. In addition, the Potency result in assay [15], in assay [16], in assay [17], in assay [18] and in assay [19] was “inactive” in each case. Besides, the outcome in [4] and in assay [5] was inactive.
Consider `CNc1c2c(nn1C)CCCC2`, for which the Potency result in assay [1], in assay [2], in [3], in assay [6], in [7] and in assay [8] was “inactive” throughout. The Potency entry in [9], in assay [10], in assay [11], in [12], in assay [13] and in [14] was “inactive” each time. Also, the Potency entry in [15], in [16], in [17], in [18] and in [19] was “inactive” in each case. Further, the outcome in assay [4] and in [5] was inactive.
With `Nc1ccccc1O`, the Potency entry in assay [1], in assay [3], in assay [6], in assay [7], in [9] and in assay [11] was “inactive” in each case. Further, the Potency entry in assay [12], in [13], in assay [20], in [14], in [18] and in assay [19] was “inactive” in each case. The Potency was 47.9 µM (active) in [2], 28.5 µM (active) in [8] and 32 µM (active) in assay [10]. The result in assay [4] and in assay [5] was inactive.
As to `OCCCO`, the Potency result in assay [1], in assay [2], in [3], in [6], in assay [7] and in assay [8] was “inactive” each time. The Potency result in assay [9], in assay [10], in assay [11], in [12], in assay [13] and in [14] was “inactive” in each case. In addition, the Potency result in assay [15], in [16], in assay [17], in assay [18] and in assay [19] was “inactive” in each case. Besides, the outcome in assay [4] and in assay [5] was inactive.
